In PubChem BioAssay (NCATS) one finds Potency, viability (% of control) and viability, % of control data, which are given here for 29 compounds.

SMILES strings stand for the structures. Records with an inconclusive call do not appear. Values without a mark were called inactive. Activity calls are given as the source filed them. Calls follow the shape of the dose curve; as a rule, active = well fitted cell-killing curve with a large enough effect; inconclusive = small, poorly fitted or top-dose-only effect, or effect the other way; inactive = no such curve, though single readings can be large or run the other way.

A short description of assay [1]: Viability qHTS for spleen associated tyrosine kinase inhibitor (SYKi) naive MV4-11 cells (AID 1963823). Also: nearly all actives have a fitted effect of over 40% in size. The gist of the method: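 Cells: MV4-11, SYK inhibitor naive, 500 per well. Treatment: library compounds, 72 hr, 37 C, 5% CO2. Read-out: CellTiter-Glo luminescence after 10 min RT.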
(Quantitative high-throughput screening tests each substance at several concentrations.)

Assay [2] in a line: Viability qHTS for spleen associated tyrosine kinase inhibitor (SYKi) drug resistant MV4-11 cells (AID 1963824). Also: nearly all actives have a fitted effect of over 35% in size. The procedure, abridged:
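SYK-inhibitor-resistant MV4-11 AML cells were seeded at 500 per well onto compound and cultured 72 hours (37 °C, 5% CO2). CellTiter-Glo was then added, and after 10 min at room temperature, luminescence gave viability.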
Potency is read from the fitted curve at half-maximal effect.

For `C[C@@H]1CC[C@]2(C(=O)O[C@@H]3O[C@H](CO)[C@@H](O)[C@H](O)[C@H]3O)CC[C@]3(C)C(=CCC4[C@@]5(C)C[C@@H](O)[C@H](O)C(C)(C)C5CC[C@]43C)C2[C@]1(C)O` (stereo partly drawn), the Potency result in assay [1] and in assay [2] was “inactive” in each case.

Regarding `C=C1C(=O)OC2C3=C(C)C(=O)CC3C(C)CC(O)C12` (stereo not drawn), the Potency in assay [1] was 13 µM (active); in assay [2], 6.51 µM (active).

As for `O=C(O)C[C@H]1CCC(=O)[C@@H]1C/C=C\CCO`, the Potency entry in assay [1] and in assay [2] was “inactive” throughout.

`C1CCN2CC3C[C@@H](CN4CCCC[C@@H]34)[C@H]2C1`: the Potency entry in assay [1] and in assay [2] was “inactive” throughout.

As to `C=C1CCC2C(C)(CO[C@@H]3O[C@H](CO)[C@@H](O)[C@H](O)[C@H]3O)C(O)CCC2(C)C1C(=O)CC1=CCOC1=O` (stereo partly drawn), the Potency entry in assay [1] and in assay [2] was “inactive” throughout.

Take `COc1c(O)cc2c(c1O)C(=O)O[C@H](C)[C@H]2O`: the Potency entry in assay [1] and in assay [2] was “inactive” in each case.

In the case of `COc1cc2c(c(OC)c1O)C(c1ccc(O)cc1)C1C(=O)OC3C(COC(=O)C1=C2)OC(CO)(OC1OC(COC(=O)/C=C/c2ccc(OC4OC(C)C(O)C(O)C4O)cc2)C(O)C(O)C1O)C3O` (stereo not drawn), the viability (% of control) in assay [1] is 95.6% [at 9.25 µM]. Further, the viability, % of control in assay [2] was 81.2% [at 9.25 µM].

Consider `Clc1ccc2c(c1)N=C(N1CCNCC1)c1ccccc1N2`, for which the Potency in assay [1] and in assay [2] was 20.6 µM (active) throughout.

For `CC(C)(OC1OC(CO)C(O)C(O)C1O)C1CCC(O)(CO)C2CC(=O)C(C)(O)C2C1` (stereo not drawn), the Potency entry in assay [1] and in assay [2] was “inactive” in each case.

`CC1=C(C)C(=O)OC(C(C)C2C(O)CC3C4C5OC5C5(O)CC(OC6OC(CO)C(O)C(O)C6O)CC(O)C5(C)C4CCC32C)C1` (stereo not drawn): the Potency result in assay [1] and in assay [2] was “inactive” in each case.

For `CC(C)C1=CCC(C)(O)C(OC2OC(CO)C(O)C(O)C2O)C1` (stereo not drawn), the Potency result in assay [1] and in assay [2] was “inactive” in each case.

`CC1(C)CC[C@]2(C(=O)O[C@@H]3O[C@H](CO)[C@@H](O)[C@H](O)[C@H]3O)CC[C@]3(C)C(=CCC4[C@@]5(C)CC[C@H](O[C@@H]6O[C@H](C(=O)O)[C@@H](O[C@@H]7O[C@H](CO)[C@@H](O)[C@H](O)[C@H]7O)[C@H](O)[C@H]6O)C(C)(C)C5CC[C@]43C)C2C1` (stereo partly drawn): the viability (% of control) in assay [1] was 78.7% [at 9.25 µM]. Also, the viability, % of control in assay [2] is 88% [at 9.25 µM].

For the compound `C[C@]12CCC(=O)C=C1[C@@H](O)C[C@@H]1[C@@H]2[C@@H](O)C[C@@]2(C)[C@H]1CC[C@]2(O)C(=O)CO`, the Potency result in assay [1] and in assay [2] was “inactive” each time.

Turning to `COc1cc(O)cc(C)c1C(=O)O[C@H]1[C@@H](O)[C@@H](n2ccc(=O)[nH]c2=O)O[C@@H]1CO`, the Potency result in assay [1] and in assay [2] was “inactive” in each case.

Turning to `COC1CC(O[C@H]2CC[C@]3(C)C4CC[C@@]5(C)C(=O)[C@]4(CC[C@@H]3C2)CC[C@@H]5C2=CC(=O)OC2)OC(C)C1OC1OC(COC2OC(CO)C(O)C(O)C2O)C(O)C(O)C1O` (stereo partly drawn), the Potency in assay [1] is 1.1 µM (active); in assay [2], 1.23 µM (active).

Consider `COc1c/c(=C2\C=c3ccccc3=N2)[nH]/c1=C\c1[nH]c(C)cc1C`, for which the Potency in assay [1] was 5.17 µM (active); in assay [2], 5.8 µM (active).

In the case of `COc1cc2c(cc1OC)C(C(C(=O)N(CCc1ccc(OC)c(OC)c1OC)CCc1ccc(OC)c(OC)c1OC)c1ccccc1)=NCC2` (stereo not drawn), the results for the Potency in assay [1] and in assay [2] were 15 µM (active) and 21.1 µM (active), respectively.

Consider `Cc1cc(C)c(-c2csc(NC(=O)c3ccccc3)n2)c(C)c1`, for which the Potency in assay [1] is 6.51 µM (active); in assay [2], 11.6 µM (active).

With `Nc1nc(N)c2nc(-c3cccc(O)c3)cnc2n1`, the values for the Potency in assay [1] and in assay [2] were 1.84 µM (active) and 2.06 µM (active), respectively.

As for `O=C(NCCO)c1cc(C(=O)NCCO)cc(C(=O)NCCO)c1`, the Potency entry in assay [1] and in assay [2] was “inactive” each time.

As to `CC1[C@@H](O)[C@@H](O)C2[C@]3(C)C(C[C@H]4OC(=O)[C@H](O)[C@]1(O)[C@@]24C)C(C)(O)C[C@H](O)[C@H]3O` (stereo partly drawn), the Potency result in assay [1] and in assay [2] was “inactive” throughout.

For the compound `C=C(C)C(O)COc1ccc(CC(=O)O)cc1` (stereo not drawn), the Potency entry in assay [1] and in assay [2] was “inactive” in each case.

With `CC(C)C(C#N)O[C@@H]1O[C@H](CO[C@@H]2OC[C@](O)(CO)[C@H]2O)[C@@H](O)[C@H](O)[C@H]1O` (stereo partly drawn), the Potency entry in assay [1] and in assay [2] was “inactive” in each case.

For `CC(=O)c1ccc(O[C@@H]2O[C@H](CO[C@@H]3OC[C@@H](O)[C@H](O)[C@H]3O)[C@@H](O)[C@H](O)[C@H]2O)cc1`, the Potency result in assay [1] and in assay [2] was “inactive” throughout.

As to `CC1=CC2/C=C(\C)CCC(O)C/C=C/C(=O)OC23C(=O)NC(CC(C)C)C3C1C` (stereo not drawn), the Potency in assay [1] was 8.93 µM (active); in assay [2] it was 10 µM (active).

For `CC(/C=C/C1=CC2=CC(=O)C(C)(O)C(O)C2=CO1)=C\C(C)CCO` (stereo not drawn), the Potency entry in assay [1] and in assay [2] was “inactive” in each case.

As for `O=C(O)Cc1cn([C@@H]2O[C@H](CO)[C@@H](O)[C@H](O)[C@H]2O[C@@H]2O[C@H](CO)[C@@H](O)[C@H](O)[C@H]2O)c2ccccc12`, the Potency result in assay [1] and in assay [2] was “inactive” throughout.

With `Cc1ncc([N+](=O)[O-])n1CC(O)CN1CCOCC1` (stereo not drawn), the Potency entry in assay [1] and in assay [2] was “inactive” throughout.

As for `O=C(/C=C/c1ccc(O)cc1)OC[C@]12O[C@H]1[C@@H](O)[C@@H]1C=CO[C@@H](O[C@@H]3O[C@H](CO)[C@@H](O)[C@H](O)[C@H]3O)[C@@H]12`, the Potency entry in assay [1] and in assay [2] was “inactive” in each case.
